Assay [1] addresses Nuclear respiratory factor 1 (Homo sapiens) (UniProt Q16656). The assay can be described thus: ATG_NRF1_CIS: Attagene CIS-FACTORIAL HepG2 Assay for human Nuclear Respiratory Factor 1 (NRF1) Orphan Gene (AID 2282987). Particulars: HepG2 NRF1 cis-element reporter, Attagene multiplex; actives raise or lower the signal. Summed up: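 Transcriptional reporter readout, one component of a 52-endpoint multiplexed HepG2 panel. Exposure 24 h; mRNA detected via RT-PCR and fluorescent capillary electrophoresis; fitting in both directions against DMSO.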

A short description of assay [2]: ATG_NFI_CIS: Attagene CIS-FACTORIAL HepG2 Assay for human Nuclear Factor I (NFI) (AID 2282989). Conditions: HepG2 cis-regulatory reporter, NFI response element transcription; actives raise or lower the signal. Summed up:
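Multiplexed cis-reporter system in human HepG2 cells reports native TF activity as reporter mRNA induction 24 h post-dose. Fragments labelled with 6-FAM, HpaI-digested and resolved by capillary electrophoresis; activity fitted both directions versus DMSO.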

Assay [3] addresses Myc proto-oncogene protein (Homo sapiens) (UniProt P01106). The assay can be described thus: ATG_Myc_CIS: Attagene CIS-FACTORIAL HepG2 Assay for human Myelocytomatosis (Myc) Proto-Oncogene Transcription Factor (AID 2282990). Conditions: HepG2, Attagene cis-reporter transcription factor activity; actives raise or lower the signal. The method, boiled down: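 Fluorescence intensity of reporter-specific cDNA fragments, separated by capillary electrophoresis, gives the signal. Transfected HepG2 cells carrying cis-promoter reporter constructs are incubated with compound for 24 h; DMSO serves as baseline.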

A short description of assay [4]: ATG_NRF2_ARE_CIS: Attagene CIS-FACTORIAL HepG2 Assay for human Nuclear Factor Erythroid 2 Related Factor 2 (NFR2) response to Antioxidant Response Elements (ARE) (AID 2282992).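 As to AC50: reporter mRNA level measured by RT-PCR and capillary electrophoresis fluorescence.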 Conditions: HepG2 Attagene ARE/NRF2 reporter, transcription factor activity; actives raise or lower the signal. Summed up: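 HepG2 cells transiently transfected with multiplexed cis-regulated reporter transcription units measure endogenous transcription factor activity. Reporter mRNA at 24 h is quantified by RT-PCR, fluorescent labelling and capillary electrophoresis, with bidirectional fitting relative to DMSO.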

Assay [5] in a line: ATG_Oct_MLP_CIS: Attagene CIS-FACTORIAL HepG2 Assay for human Octamer-Binding Transcription Factor (Oct) (AID 2282993). Particulars: HepG2 Attagene cis-factorial Oct reporter, mRNA; actives raise or lower the signal. The method, boiled down:
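After 24 h compound exposure, transfected HepG2 cells were lysed for total RNA; reporter-specific cDNA was PCR-amplified, fluorescently labelled and sized by capillary electrophoresis. Bidirectional curve fitting used DMSO as baseline.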

A short description of assay [6]: BSK_3C_TissueFactor: BioMAP Diversity Plus: 3C Assay for Tissue Factor Biomarker Activity (AID 2282997). Particulars: BioMAP 3C HUVEC, tissue factor biomarker readout; actives raise or lower the signal. Summed up: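 Human vascular primary cells (umbilical vein endothelium) received test chemical; Tissue Factor was determined by ELISA at 24 h, and both gain and loss of signal versus DMSO were fitted.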

Assay [7] in a line: BSK_3C_uPAR: BioMAP Diversity Plus: 3C Assay for Urokinase-type plasminogen activator receptor (uPAR) Biomarker Activity (AID 2282998). Particulars: BioMAP 3C HUVEC, uPAR biomarker ELISA; actives raise or lower the signal. The method, boiled down: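 Values derive from bidirectional curve fitting relative to DMSO, which served as baseline of activity. uPAR was measured by ELISA in human umbilical vein endothelial primary cultures 24 h after compound addition.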
On the technique in general: ELISA stands for enzyme-linked immunosorbent assay.

The nature of assay [8]: BSK_3C_VCAM1: BioMAP Diversity Plus: 3C Assay for Vascular cell adhesion molecule 1 (VCAM1) Biomarker Activity (AID 2282999). Conditions: BioMAP 3C HUVEC, VCAM1 ELISA, cytokine-stimulated; actives raise or lower the signal. Summed up:
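Human umbilical vein endothelial cells (3C system), biomarker read by ELISA 24 h after dosing; bidirectional fit against DMSO baseline. Cytotoxicity tracked by SRB total-protein staining in parallel cultures at biomarker time.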

Assay [9] addresses Cellular tumor antigen p53 (Homo sapiens) (UniProt P04637). The assay can be described thus: ATG_p53_CIS: Attagene CIS-FACTORIAL HepG2 Assay for human p53 Transcription Factor (AID 2282994). Conditions: HepG2 p53 cis-element reporter, Attagene mRNA; actives raise or lower the signal. Summed up: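 HepG2 cells transiently transfected with multiplexed cis-regulated reporter transcription units read endogenous TF activity. After 24 h compound exposure, reporter mRNA was quantified by RT-PCR, fluorescent labelling, HpaI digestion and capillary electrophoresis; bidirectional fits versus DMSO baseline.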

SMILES strings stand for the structures. The source made the active and inactive calls. The calls were made as follows: active = hit-call score of the fitted dose curve at least 0.9, where 1 is the maximum; inactive = score below 0.9.

Cellular tumor antigen p53 (Homo sapiens), sequence (P04637 whole entry, looked up): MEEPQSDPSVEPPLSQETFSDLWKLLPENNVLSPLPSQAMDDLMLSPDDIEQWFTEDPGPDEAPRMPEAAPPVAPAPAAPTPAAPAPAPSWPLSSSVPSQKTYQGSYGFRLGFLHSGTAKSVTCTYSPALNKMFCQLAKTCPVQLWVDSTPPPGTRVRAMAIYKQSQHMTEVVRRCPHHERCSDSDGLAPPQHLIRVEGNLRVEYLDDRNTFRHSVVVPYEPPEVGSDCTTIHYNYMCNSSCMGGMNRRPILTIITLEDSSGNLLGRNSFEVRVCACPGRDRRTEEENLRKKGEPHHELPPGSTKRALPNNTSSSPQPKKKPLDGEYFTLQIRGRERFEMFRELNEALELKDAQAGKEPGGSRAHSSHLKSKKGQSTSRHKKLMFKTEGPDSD
Myc proto-oncogene protein (Homo sapiens), sequence (P01106 whole entry, looked up, the tested form may be a part): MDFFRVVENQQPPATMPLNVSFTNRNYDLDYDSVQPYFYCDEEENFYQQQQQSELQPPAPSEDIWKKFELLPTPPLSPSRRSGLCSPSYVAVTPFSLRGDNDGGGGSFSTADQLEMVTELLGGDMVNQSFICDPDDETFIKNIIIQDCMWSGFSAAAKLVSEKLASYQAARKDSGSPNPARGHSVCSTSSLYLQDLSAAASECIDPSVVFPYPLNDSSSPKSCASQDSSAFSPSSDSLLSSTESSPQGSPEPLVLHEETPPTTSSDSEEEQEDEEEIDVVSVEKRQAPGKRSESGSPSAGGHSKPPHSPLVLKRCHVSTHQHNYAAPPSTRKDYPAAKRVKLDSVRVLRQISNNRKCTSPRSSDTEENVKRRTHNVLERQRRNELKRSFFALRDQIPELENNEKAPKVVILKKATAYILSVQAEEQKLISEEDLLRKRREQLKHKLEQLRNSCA
Nuclear respiratory factor 1 (Homo sapiens), sequence (Q16656 whole entry, looked up): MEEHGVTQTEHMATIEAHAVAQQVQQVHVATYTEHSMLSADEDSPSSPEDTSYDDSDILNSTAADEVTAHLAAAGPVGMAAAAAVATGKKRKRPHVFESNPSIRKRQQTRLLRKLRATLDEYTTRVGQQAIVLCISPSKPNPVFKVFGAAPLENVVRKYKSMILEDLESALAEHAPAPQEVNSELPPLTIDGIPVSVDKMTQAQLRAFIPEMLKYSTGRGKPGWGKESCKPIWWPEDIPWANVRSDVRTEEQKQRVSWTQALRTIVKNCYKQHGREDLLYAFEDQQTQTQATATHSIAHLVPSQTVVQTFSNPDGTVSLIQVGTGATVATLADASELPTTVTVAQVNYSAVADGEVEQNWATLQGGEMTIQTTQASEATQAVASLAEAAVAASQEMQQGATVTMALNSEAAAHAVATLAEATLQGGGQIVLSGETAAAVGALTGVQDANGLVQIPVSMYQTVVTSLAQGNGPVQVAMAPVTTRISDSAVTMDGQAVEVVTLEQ

Regarding `CCOP(=O)(SC(C)CC)N1CCSC1=O` (stereo not drawn), the call in assay [1], in [2], in [3], in [4], in assay [5] and in assay [6] was inactive. Besides, the outcome in [7] and in assay [8] was inactive.
For the compound `COP(=O)(OC)C(O)C(Cl)(Cl)Cl` (stereo not drawn), the result in assay [1], in assay [2], in [3], in assay [6], in assay [7] and in [8] was inactive. Also, the half-maximal activity concentration (AC50) in [4] was 29.9 µM (active); in assay [5], 50 µM (active); in assay [9] it was 9.92 µM (active).
For `CN(C)C(=O)Nc1cccc(C(F)(F)F)c1`, the compound was classed as inactive in [1], in assay [2], in [3], in assay [4], in assay [5] and in assay [9]. The outcome in assay [6], in assay [7] and in assay [8] was inactive.
For the compound `Cc1nn(-c2cc(NS(C)(=O)=O)c(Cl)cc2Cl)c(=O)n1C(F)F`, the call in [1], in assay [2], in assay [3], in [4], in [5] and in assay [9] was inactive. Besides, the outcome in [6] and in assay [8] was inactive.
In the case of `CCOP(=O)(OCC)Oc1cc(C)nc(C(C)C)n1`, the compound was classed as inactive in assay [1], in [2], in assay [3], in [4], in assay [5] and in [9]. Moreover, the result in assay [6] and in [8] was inactive.
Turning to `FC(F)C(F)(F)OCC(Cn1cncn1)c1ccc(Cl)cc1Cl` (stereo not drawn), the AC50 in assay [1] was 39.5 µM (active); in assay [4] it was 35.9 µM (active); in assay [5] it was 46.5 µM (active); in assay [7], 36.7 µM (active). The result in assay [2], in assay [3], in assay [9] and in assay [6] was inactive.
On to `CC(C)N(C(=O)SCC(Cl)=C(Cl)Cl)C(C)C`, for which the compound was classed as inactive in [1], in assay [2], in [3] and in assay [9]. Also, the half-maximal activity concentration (AC50) in assay [4] was 13.5 µM (active); in assay [5], 24.7 µM (active); in assay [6] it was 32.9 µM (active); in assay [7], 32.2 µM (active); in assay [8] it was 35.5 µM (active).
On to `CCCCSP(=O)(SCCCC)SCCCC`, for which the call in [1], in [2], in assay [9], in assay [6] and in [8] was inactive. Besides, the half-maximal activity concentration (AC50) in [3] is 83.2 µM (active); in assay [4] it was 18.3 µM (active); in [5] it was 11.8 µM (active); in assay [7] it was 28.7 µM (active).
Regarding `C[Si](Cn1cncn1)(c1ccc(F)cc1)c1ccc(F)cc1`, the concentration at half-maximal activity (AC50) in assay [1] is 73.7 µM (active); in assay [4] it was 11.8 µM (active); in assay [5], 39.1 µM (active). The result in [2], in assay [3], in [9], in assay [6] and in assay [7] was inactive.
On to `C=C(C)[C@H]1Cc2c(ccc3c2O[C@@H]2COc4cc(OC)c(OC)cc4[C@@H]2C3=O)O1`, for which the result in [1], in [2] and in [3] was inactive. In addition, the AC50 in assay [4] was 0.00527 µM (active); in [5], 0.0306 µM (active); in assay [6], 8.69 µM (active); in assay [8] it was 20 µM (active).
For `O=c1ccc(=O)[nH][nH]1`, the call in assay [1], in assay [2], in assay [3], in [4], in assay [5] and in [9] was inactive. The outcome in [6], in assay [7] and in [8] was inactive.
Take `COP(=O)(NC(C)=O)SC` (stereo not drawn): the call in assay [1], in assay [2], in assay [3], in assay [4], in assay [5] and in assay [9] was inactive. Moreover, the outcome in [6], in [7] and in assay [8] was inactive.
Turning to `O=C(O)c1cc(Oc2ccc(C(F)(F)F)cc2Cl)ccc1[N+](=O)[O-]`, the outcome in assay [1], in assay [2], in assay [3], in assay [4], in assay [5] and in assay [6] was inactive. Further, in [8], the outcome was inactive.
Turning to `Cc1ccn2nc(S(=O)(=O)Nc3c(F)cccc3F)nc2n1`, the outcome in assay [1], in [2], in assay [3], in assay [4], in [5] and in assay [6] was inactive.
Take `CCOP(=S)(OCC)SCCSCC`: the call in [1], in assay [2], in [3], in assay [5], in assay [9] and in [6] was inactive. In assay [7], the result was inactive. Further, the half-maximal activity concentration (AC50) in assay [4] is 33.7 µM (active).
Regarding `CNC(=O)Oc1cccc2c1OC(C)(C)O2`, the call in [1], in assay [3], in assay [6] and in assay [7] was inactive. Also, the AC50 is 50 µM (active) in assay [2]; 37 µM (active) in assay [4]; 38.5 µM (active) in assay [5]; 6.08 µM (active) in [9]; 28.5 µM (active) in assay [8].
On to `CCCSP(=O)(OCC)SCCC`, for which the outcome in [1], in assay [2], in assay [3], in assay [5] and in assay [6] was inactive. Besides, the concentration at half-maximal activity (AC50) in assay [4] is 40.9 µM (active).
Turning to `CCc1cccc(CC)c1N(COC)C(=O)CCl`, the call in assay [1], in assay [2] and in [6] was inactive. In addition, the AC50 in [3] was 2.68 µM (active); in [4], 3.31 µM (active); in [5], 3.21 µM (active).

A word on the AC50: it is the midpoint of the concentration-response curve, whichever way the signal moves.

For the origin of these results see PubChem BioAssay (EPA / NIEHS).
